Measured values taken from PubChem BioAssay (NCI).
Compounds without any hit were thinned out: in the full panel of roughly 83,000, 20% have a hit.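 Cell lines were cultured in 96-well plates, exposed to a single compound concentration, and assessed for percent growth 48 hours later.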 Values without a mark were called inactive. The source made the active and inactive calls. How the source made its calls: active means growth percent below 10; inactive means the rest.

Columns and labels:
Assay in all cases: NCI-60 one-dose screen, 48 h (100 = growth as untreated, 0 = no growth, -100 = all killed)
Conditions in all cases: 10 µM unless noted
NCI-H23 lung = test system: NCI-H23 lung
NCI-H226 lung = test system: NCI-H226 lung
NCI-H322M lung = test system: NCI-H322M lung
HOP-62 NSCLC = test system: HOP-62 NSCLC
NCI-H460 lung = test system: NCI-H460 lung
HOP-92 NSCLC = test system: HOP-92 NSCLC
NCI-H522 lung = test system: NCI-H522 lung
A549/ATCC NSCLC = test system: A549/ATCC NSCLC
COLO 205 colon = test system: COLO 205 colon
DU-145 prostate = test system: DU-145 prostate
K-562 leukemia = test system: K-562 leukemia
MALME-3M melanoma = test system: MALME-3M melanoma
MDA-MB-231 breast = test system: MDA-MB-231 breast
RXF 393 renal = test system: RXF 393 renal
SF-268 CNS = test system: SF-268 CNS
SF-539 CNS = test system: SF-539 CNS
UACC-257 melanoma = test system: UACC-257 melanoma
M14 melanoma = test system: M14 melanoma
786-0 renal = test system: 786-0 renal
SF-295 CNS = test system: SF-295 CNS

| SMILES | growth (NCI-H23 lung) | growth (NCI-H226 lung) | growth (NCI-H322M lung) | growth (HOP-62 NSCLC) | growth (NCI-H460 lung) | growth (HOP-92 NSCLC) | growth (NCI-H522 lung) | growth (A549/ATCC NSCLC) | growth (COLO 205 colon) | growth (DU-145 prostate) | growth (K-562 leukemia) | growth (MALME-3M melanoma) | growth (MDA-MB-231 breast) | growth (RXF 393 renal) | growth (SF-268 CNS) | growth (SF-539 CNS) | growth (UACC-257 melanoma) | growth (M14 melanoma) | growth (786-0 renal) | growth (SF-295 CNS) |
| --- | --- | --- | --- | --- | --- | --- | --- | --- | --- | --- | --- | --- | --- | --- | --- | --- | --- | --- | --- | --- |
| O=C1C=C(O)C(=O)C(CC2=C(O)C(=O)C=C(O)C2=O)=C1O | 113% | 102% | 105% | 104% | 104% | 109% | 92.1% | 92% | 115% | 110% | 106% | 108% | 95.8% | 110% | 100% | 88.5% | 105% | 104% | – | – |
| CCOC(=O)n1cc(-c2nonc2-c2cn(C)c3ncccc23)c2cc(F)ccc21 | 76% | 57.8% | 85.8% | 89.8% | 92.1% | 58.8% | 72% | – | 96% | 91.1% | 61.2% | 84.4% | 68.2% | 78.3% | 74.2% | 77.9% | 91.2% | 93.8% | 81.3% | 76% |
| Oc1ccc(N=Cc2ccccc2O)cc1 | 92.3% | 113% | 90.6% | 93.6% | 96.4% | 75.3% | 81.3% | 101% | 120% | 103% | – | 73.6% | 99.7% | – | 93.4% | 79.9% | – | 94.2% | 93.4% | 107% |
| O=C(COc1cccc(/C=C2\CSc3ccccc3C2=O)c1)Nc1nccs1 | 19.7% | 104% | 98.7% | 88.1% | 91.5% | -52% (active) | -60.3% (active) | – | 113% | 106% | -58.1% (active) | 16.9% | 80.6% | 71% | 43.5% | 75.3% | 86% | 39.1% | 101% | 115% |
| Fc1ccc2[nH]cc(SSc3c[nH]c4ccc(F)cc34)c2c1 | 45.9% | 52% | 89.7% | 31.7% | 30.5% | -27.9% (active) | 0.948% (active) | – | 40.9% | 90.4% | 23.2% | 83.6% | 42.7% | 14.4% | 17.7% | 36.8% | 78.7% | 53.2% | 60.8% | -17.2% (active) |
| C=C(C)[C@@H]1CC[C@]2(C(=O)OC)CC[C@]3(C)[C@H](CC[C@@H]4[C@@]5(C)C/C(=C/c6ccc(OC)cc6)C(=O)C(C)(C)[C@@H]5CC[C@]43C)[C@@H]12 | 84.8% | 97.2% | 106% | 99.9% | 101% | 77.9% | 78.8% | – | 94.4% | 91.1% | 3.32% (active) | 99.7% | 108% | 66.9% | 90.7% | 90.3% | 104% | 91% | 92.2% | 99.9% |
| CC(C)n1c(/C=C/[C@@H](O)C[C@@H](O)CC(=O)O)c(-c2ccc(F)cc2)c2ccccc21 | 38.4% | 64.1% | 43.7% | 73.4% | 32.5% | -29.1% (active) | 0.551% (active) | – | 75.4% | 97.9% | 66.4% | 79.6% | 15.7% | 50.9% | 43.6% | 83.5% | 79.4% | 55.5% | 64% | 16.8% |
| Cc1ccc(C2=NN3C(C2)c2cc(Br)ccc2OC32CCN(Cc3ccccc3)CC2)o1 (centres undefined) | 94.9% | 86.9% | 92.7% | 104% | 98% | 80% | 89.1% | – | 105% | 98.8% | 85.3% | 103% | 92.3% | 110% | 84.4% | 101% | 101% | 106% | 103% | 100% |
| Cc1ccc(C(SCC(N)C(=O)O)(c2ccccc2)c2ccc(C)cc2)cc1 (centres undefined) | 12.6% | 56.3% | 29.4% | 31.9% | 9.22% (active) | -10.1% (active) | -19% (active) | -2.96% (active) | -3.13% (active) | -43.8% (active) | – | 19.8% | -12.7% (active) | – | 20.5% | -5.21% (active) | – | -34.4% (active) | 25.1% | 14.7% |
| COc1cc(Nc2cc(C)nc(N3CCN(c4ccnc5cc(Cl)ccc45)CC3)n2)cc(OC)c1 | 9.55% (active) | 22.9% | 8.83% (active) | 10.1% | 2.55% (active) | 5.3% (active) | 9% (active) | – | -24.4% (active) | 2.17% (active) | 8.3% (active) | – | -35.1% (active) | 4.88% (active) | 15.1% | -16.9% (active) | 49.2% | 4.43% (active) | -13.1% (active) | 0.307% (active) |
| CCCCC(=O)OCC1OC(n2cnc3c(=S)nc[nH]c32)C(OC(=O)CCCC)C1OC(=O)CCCC (centres undefined) | 27.5% | 31.4% | 36.4% | 25.4% | 30.3% | 20.2% | 34.5% | 39.8% | 38.8% | 32% | – | 49.5% | 35.6% | – | 39% | 20.2% | – | 10.4% | 20.5% | 30.3% |
| COc1ccc(C(=O)COc2cccc(/C=C3\CSc4ccccc4C3=O)c2)cc1 | 12.9% | 79.9% | 62.4% | 86.9% | 72.6% | 60.4% | -63.1% (active) | – | 105% | 102% | -73.4% (active) | -67.2% (active) | 76.6% | -39.6% (active) | 51.7% | 62.5% | -35.8% (active) | -26.3% (active) | 80.2% | 38% |
| Cc1cc2c3ccccc3ccc2[n+]2ccccc12 | 46.4% | 43.4% | 47.2% | 9.19% (active) | 63.1% | 71.5% | -10.1% (active) | -16.9% (active) | 54.1% | 86.9% | – | -5.59% (active) | 81.6% | – | -24.6% (active) | 42.5% | – | 68.2% | 24% | 22.6% |
| NC(CSC(c1ccccc1)(c1ccccc1)c1ccc(Cl)cc1)C(=O)O (centres undefined) | 8.79% (active) | 47.2% | 36.5% | 27.5% | 7.15% (active) | -15.9% (active) | 5.69% (active) | -9.59% (active) | -13% (active) | -49.7% (active) | – | 22.6% | -32.8% (active) | – | 16.2% | -12.3% (active) | – | -24.2% (active) | 25.6% | 13.8% |
| NC(N)=N/N=C(/c1ccccc1)c1ccc(F)cc1 | 3.78% (active) | 8.06% (active) | 39.3% | 19.7% | 6.84% (active) | -16.9% (active) | -44.8% (active) | -15.1% (active) | -47% (active) | -19.7% (active) | – | 36.5% | -18.9% (active) | – | 14.2% | -33.5% (active) | – | -3.19% (active) | 18.6% | 3.89% (active) |
| Cc1nc2c3c(-c4ccccc4)c(-c4ccccc4)oc3ncn2n1 | 93.1% | 92.2% | 102% | 90.7% | 98% | 81.7% | 80.8% | – | 110% | 104% | 94.3% | 109% | 83.3% | 99.6% | 94% | 90.2% | 106% | 102% | 99.1% | 92.7% |
| C=CC(=O)Nc1cccc(Nc2nc(SC)nc(-c3cccc([N+](=O)[O-])c3)c2C#N)c1 | 44.8% | 47.2% | 74% | 53.4% | 40.4% | -19.6% (active) | 38.7% | – | 20.3% | 30% | 46.5% | 14.9% | 52.2% | 18.5% | 74.8% | 76.6% | 49% | 45% | 63.8% | 49.7% |
